Inhibition data for 40 compounds are collected here from PubChem BioAssay.

Structures are written as SMILES. Calls of active or inactive are those of the source. The rule behind the calls is not given here.

The target of the assay is Pantothenate synthetase (Mycobacterium tuberculosis (strain ATCC 25618 / H37Rv)) (UniProt P9WIL5). Description: Recombinant Mtb pantothenate synthetase (PanC) inhibitors, coupled enzyme, confirmatory (AID 375).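 Note: 0% = full reaction with vehicle and 100% = no enzyme background.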 As to conditions: coupled enzyme assay; at 10 µM, stronger effect = higher value.
Chain of Pantothenate synthetase (Mycobacterium tuberculosis (strain ATCC 25618 / H37Rv)) (P9WIL5 whole entry, looked up): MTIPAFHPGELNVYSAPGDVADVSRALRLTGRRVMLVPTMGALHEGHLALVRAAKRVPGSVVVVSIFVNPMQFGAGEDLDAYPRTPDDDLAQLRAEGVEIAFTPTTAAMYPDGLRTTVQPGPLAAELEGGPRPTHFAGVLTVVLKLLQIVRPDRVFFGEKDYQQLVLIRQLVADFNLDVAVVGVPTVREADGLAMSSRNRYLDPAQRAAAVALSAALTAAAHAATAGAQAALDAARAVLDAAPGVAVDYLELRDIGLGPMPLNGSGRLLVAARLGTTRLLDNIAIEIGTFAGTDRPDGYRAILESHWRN
Consider `COCCNC(=O)CN1CCC(NC(=O)Nc2ccc(C(F)(F)F)cc2)CC1`, for which the inhibition was 4% (inactive).

As for `O=C1NC(Nc2ccccn2)(C(F)(F)F)C(=O)N1c1ccc(F)cc1` (stereo not given), the inhibition is 0% (inactive).

As to `CCOC(=O)N1CCN(S(=O)(=O)c2cc(C)c(C)cc2C)CC1`, the inhibition was 0% (inactive).

Turning to `O=C(NCCN1CCOCC1)NC1(C(F)(F)F)Oc2ccc(Cl)cc2O1` (stereo not given), the inhibition is 0% (inactive).

With `CCOC(=O)NC(=O)CSc1nnnn1-c1ccc(Cl)cc1`, the inhibition is 0% (inactive).

With `O=C(CSc1nc2[nH]ncc2c(=O)n1-c1ccccc1Br)NCc1ccco1`, the inhibition is 1% (inactive).

In the case of `c1ccc(OCc2nc(-c3ccccc3)no2)cc1`, the inhibition was 0% (inactive).

As for `Brc1ccccc1-c1nc(-c2ccccc2)no1`, the inhibition is 0% (inactive).

Take `COc1ccccc1N(C)S(=O)(=O)c1ccc(C(=O)NC2=NCCS2)cc1`: the inhibition was 7% (inactive).

As for `Cc1nc(NCc2ccccn2)c2ccccc2n1`, the inhibition was 7% (inactive).

For the compound `Cc1sc2ncnc(OCC(=O)N3CCN(S(=O)(=O)c4ccc(Cl)cc4)CC3)c2c1C`, the inhibition is 0% (inactive).

For the compound `Nc1nc2n(n1)C(c1c(F)cccc1Cl)CC(c1ccc(F)cc1)N2` (stereo not given), the inhibition was 1% (inactive).

Regarding `c1ccc(CC2CCN(Cc3nc(-c4ccccc4)no3)CC2)cc1`, the inhibition is 3% (inactive).

As for `CCn1c(C(=O)OC)cc2c1ccn2-c1ccc(F)cc1`, the inhibition is 0% (inactive).

For `COc1ccc(S(=O)(=O)Nc2ccc(F)c(F)c2)cc1Cl`, the inhibition was 0% (inactive).

With `COC(=O)c1cc2oc(C)cc2n1CC(=O)Nc1ccc(C)c(C)c1`, the inhibition is 0% (inactive).

On to `N#Cc1nc(-c2ccco2)oc1N1CCN(c2cccc(Cl)c2)CC1`, for which the inhibition is 6% (inactive).

Regarding `Fc1cccc(Cl)c1Cn1nnc2c(NCc3ccccn3)ncnc21`, the inhibition was 0% (inactive).

For `CC(=O)c1cccc(NC(=O)CCOc2ccccc2)c1`, the inhibition was 1% (inactive).

With `COc1ccc(Br)cc1CNC(=O)CCc1nc(-c2ccc(C)cc2)no1`, the inhibition is 4% (inactive).

Regarding `O=C(NCc1cccnc1)c1ccc(Cl)c(Cl)c1`, the inhibition was 0% (inactive).

For `CC(C)(C)c1ccc(C(=O)N2CCC(C(=O)NCc3ccncc3)CC2)cc1`, the inhibition is 0% (inactive).

With `COc1ccc(S(=O)(=O)N2CCC(C(=O)NCc3ccco3)CC2)cc1`, the inhibition was 2% (inactive).

As to `Cn1c(=O)c2c(nc(SCc3nn[nH]n3)n2Cc2ccccc2F)n(C)c1=O`, the inhibition was 0% (inactive).

With `CCOC(=O)C1CCN(c2c(N3CCCC(C(=O)OCC)C3)c(=O)c2=O)CC1` (stereo not given), the inhibition is 6% (inactive).

As to `CCCCN=CC1=C(O)C(C(=O)OC)C(C)(C)CC1=O` (stereo not given), the inhibition is 0% (inactive).

As to `COc1ccc(-n2c(Cc3cccn3C)nnc2SCC(=O)NCC2CCCO2)cc1` (stereo not given), the inhibition was 11% (inactive).

As to `O=C(O)c1cccnc1Nc1cccc(C(F)(F)F)c1`, the inhibition is 0% (inactive).

In the case of `CCSC1=C(C#N)C(c2ccccc2OC)CC(=O)N1` (stereo not given), the inhibition was 4% (inactive).

Consider `c1ccc(-c2nn3c(Cn4nnc5ccccc54)nnc3s2)nc1`, for which the inhibition was 0% (inactive).

As for `CCCCP(=O)(CCCC)Cc1ccccc1O`, the inhibition was 0% (inactive).

Turning to `CC1CCCN(S(=O)(=O)c2ccc(C(=O)Nc3nnc(-c4ccccc4Cl)o3)cc2)C1` (stereo not given), the inhibition was 0% (inactive).

For the compound `CC(=O)Oc1ccc(C(c2ccc(OC(C)=O)cc2)c2ccccn2)cc1`, the inhibition was 0% (inactive).

As to `CC(C)(C)n1ncc2c(=O)n(CC(=O)NCc3ccc(F)cc3)cnc21`, the inhibition is 4% (inactive).

For `CCCNC(=O)C1CN(S(=O)(=O)c2ccccc2)CCN1S(=O)(=O)c1ccccc1` (stereo not given), the inhibition is 0% (inactive).

Turning to `COC(=O)c1ccsc1NC(=O)CN1C(=O)CCC1=O`, the inhibition is 0% (inactive).

On to `CN1[C@@H](CC(=O)c2ccccc2)CCC[C@H]1C[C@H](O)c1ccccc1`, for which the inhibition is 8% (inactive).

With `COc1cccc(NC(=O)NC2(C(F)(F)F)Oc3ccccc3O2)c1`, the inhibition was 0% (inactive).

On to `CCCC(=O)Nc1ccc2oc(-c3cccnc3)nc2c1`, for which the inhibition was 0% (inactive).

Take `COc1ccc(-c2nnc(SCC(=O)NC(=O)NCc3ccco3)o2)cc1`: the inhibition was 0% (inactive).
